The full list was thinned out, with hits kept by preference.
SF1 inhibitor: SF-1 (human) inhibition | Q13285 | CHO-K1 Gal4-SF-1 LBD luciferase reporter | inhibition, % at 10 µM | 65,000 compounds, 0.55% hits;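 active = inhibition above the mean inhibition of all tested compounds plus 3 SD, cut at about 48% in these data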
Target sequence (Q13285 whole entry, looked up, the tested form may be a part): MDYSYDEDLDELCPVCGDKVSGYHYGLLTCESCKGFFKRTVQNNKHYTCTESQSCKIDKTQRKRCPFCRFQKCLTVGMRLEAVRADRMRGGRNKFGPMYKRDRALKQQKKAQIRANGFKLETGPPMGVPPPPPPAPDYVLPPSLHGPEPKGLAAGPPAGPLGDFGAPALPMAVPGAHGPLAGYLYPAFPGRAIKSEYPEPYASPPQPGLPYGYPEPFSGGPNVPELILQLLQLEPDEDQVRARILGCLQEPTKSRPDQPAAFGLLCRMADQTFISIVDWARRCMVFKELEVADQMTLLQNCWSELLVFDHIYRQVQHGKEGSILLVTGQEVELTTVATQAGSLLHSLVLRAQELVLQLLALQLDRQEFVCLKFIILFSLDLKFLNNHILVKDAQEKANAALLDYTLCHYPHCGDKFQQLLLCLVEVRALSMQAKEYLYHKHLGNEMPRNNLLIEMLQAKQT
A number is an active result; n = inactive.

SMILES	SF1 inhibitor
Brc1ccc(-c2nc(-c3cccnc3)no2)o1	n
CN(c1ccccc1)S(=O)(=O)c1ccc(C(=O)Nc2nnc(-c3ccc(F)cc3)o2)cc1	n
c1ccc(Cn2nnnc2CN2CCCC2)cc1	n
C=CCOC(=O)CN1C(=O)c2ccccc2C1=O	n
Cc1cc(O)c(C2(C(F)(F)F)NCCNC2=O)cc1C (centres undefined)	n
O=C(Nc1nc(-c2ccccn2)cs1)c1ccc(Cl)s1	94.8
CCc1cc2c(=O)c(-c3nc4ccccc4[nH]3)coc2c(CN2CCCC(C)C2)c1O (centres undefined)	n
CCCCN(CC)CCNS(=O)(=O)c1ccc2c(c1)oc(=O)n2C	n
Cc1cccc(NC(=O)c2oc3c(c2C)C(=O)CC(C)(C)C3)n1	n
CCC(C)[C@H](NC(=O)NCc1cccs1)C(=O)O (some centres undefined)	n
CC(=O)C1=C(O)C(=O)N(CCc2c[nH]c3ccccc23)C1c1ccco1 (centres undefined)	n
C1=C(C(c2nnnn2C2CCCCC2)N2CCCCC2)COc2ccccc21 (centres undefined)	n
CCc1nc2oc3ccccc3c(=O)c2c(=O)n1-c1ccccc1	n
Cc1ccc(-c2cc(C(=O)N3CCCC3)no2)cc1	51
CC1=CC(C)=Nc2ccc(C)cc2N1	n
O=S(=O)(c1ccc2c(c1)C(=NO)c1cc(S(=O)(=O)N3CCCCC3)ccc1-2)N1CCCCC1	96.5
Cc1ccc(-c2cn3nc(C)c(C)nc3n2)cc1	79
O=S(=O)(Nc1ccc2c(c1)nc1n2CCOC1)c1ccc(Cl)cc1	n
CCOC(=O)CSc1nc2ccccc2c(=O)n1NC(=O)c1ccccc1	n
Cc1ccc(-c2nc(-c3ccccn3)no2)cc1	92
CSC1=C(C#N)C(C)C2=C(CC(C)(C)CC2=O)N1 (centres undefined)	n
Cn1c(-c2ccc(Br)o2)nc2ccccc21	n
Cc1cc(Nc2ccc(F)cc2F)n2ncnc2n1	n
CC1CCN(C(=O)c2ccc(NC(=O)C3CCCO3)cc2)CC1 (centres undefined)	n
COC(=O)C(C)n1cnc2c(cnn2-c2ccc(Cl)cc2)c1=O (centres undefined)	n
SMILES	SF1 inhibitor
c1ccc(-c2n[nH]c(-c3ccccn3)n2)nc1	n
COc1cccc(N2CCN(C(=O)c3ccc4nc(N5CCCCC5)sc4c3)CC2)c1	n
CCOc1cccc(-c2nnc(SCC(=O)Nc3ccc(OC)c(OC)c3)n2N)c1	n
CC1(C)CNC(=O)c2sc(N3CCOCC3)nc2C1	n
CCCC12CN3CC(C)(CN(C1)C3c1ccc(OC(C)C)cc1)C2=O (centres undefined)	n
O=c1[nH]c2c(s1)C=Nc1ccccc1N2	n
COc1ccc(-n2nc(C(=O)NCC(=O)N3CCN(c4ccccn4)CC3)c3ccccc3c2=O)cc1	n
CCN(CC)c1ccc2c(c1)CCCN2	n
COC(=O)c1cc(Br)c(=O)n(Cc2ccc3c(c2)OCO3)c1	n
COC(=O)c1ccc(CSc2nc3c(cnn3-c3ccccc3)c(=O)[nH]2)o1	n
Cc1cc(C)n2nc(SCC3COc4ccccc4O3)nc2n1 (centres undefined)	n
c1ccc2nc(-c3nc4ccccc4o3)ccc2c1	63.8
CC(=O)Nc1ccc(-n2c(C)c(C(C)=O)c(C(C)=O)c2C)cc1	n
COC(=O)c1ccc(Oc2cc(C)nc(SC)n2)cc1	n
COc1cccc(NC(=O)c2nc3ncccn3n2)c1	n
O=S(=O)(c1ccccc1)c1cccc(S(=O)(=O)N2CCCCC2)c1	n
COc1ccccc1-c1nnc(Nc2nc3c(OC)cccc3s2)o1	67.0
OCC1(C2=NOC(O)(C(F)(F)F)C2)CCCCC1 (centres undefined)	n
COc1ccc(C(=O)/C=C/Nc2cccc(C)n2)cc1OC	n
O=C(CS(=O)(=O)c1ccccc1)c1ccc2c(c1)OCCO2	n
Cc1nc(NCCc2cnc[nH]2)c2oc3ccccc3c2n1	n
CCOc1ccccc1-n1c(SCC(=O)Nc2ccc(CC)cc2)nc2n[nH]c(C)c2c1=N	84
Cc1cc(C(=O)Nc2cccc(C(=O)O)c2)oc1C	69.0
O=C(O)c1ccccc1C1=Nc2ccc(O)cc2Oc2cc(O)ccc21	n
Cc1ccc(-c2nc(Nc3ccccc3)n[nH]2)cc1	n
SMILES	SF1 inhibitor
COc1cc(C2Nc3cccc4cccc(c34)N2)cc(OC)c1OC(C)=O	82.3
Cn1c(-c2ccccc2)cc2c3no[n+]([O-])c3ccc21	73.0
COc1ccc(OC)c(N(CC(=O)N2CCN(c3cc(Cl)ccc3C)CC2)S(C)(=O)=O)c1	n
CCCc1nnc(SCc2ccc(OCC)cc2)n1N	n
CCC1CCc2c(sc(NC(=O)c3ccoc3C)c2C(N)=O)C1 (centres undefined)	n
CC(=O)CC1(O)C(=O)N(CN2CCN(c3ccccc3)CC2)c2ccccc21 (centres undefined)	n
COc1ccc(C)cc1NC(=O)C1CCCN(S(=O)(=O)c2c(C)noc2/C=C/N(C)C)C1 (centres undefined)	n
O=C(CSc1cccc2cccnc12)NCc1ccco1	n
COC(=O)c1[nH]c2ccccc2c1NC(=O)CN1CCN(c2cccc(Cl)c2)CC1	n
COC(=O)CCCC(=O)Nc1ccc(Cl)c(Cl)c1	n
c1ccc(-n2nnc3c(N4CCOCC4)ncnc32)cc1	52.3
c1csc(CSc2nc3ccccc3s2)c1	n
Cc1cccc(NC(=O)c2cc3ccccc3o2)c1	n
O=C(CN1C(=O)CSC1=O)N1CCc2ccccc2C1	n
O=C(COc1ccc(Cl)cc1Cl)NC1CCSC1=O (centres undefined)	n
COc1ccccc1CC(=O)N1CCN(c2cccc(C(F)(F)F)c2)CC1	48
Cc1nc(NCc2ccco2)c2oc3ccccc3c2n1	n
CCOc1cc(C(=O)CSc2nnc(CNc3ccc(Cl)cc3)o2)ccc1NC(=O)CC	56.4
O=C(Nc1ccc2oc(-c3ccccc3)nc2c1)c1cccnc1	n
O=C(CCC1CCCC1)N1CCN(C(=O)COc2ccccc2)CC1	n
O=C(Nc1nc(-c2ccc3c(c2)OCO3)cs1)C1CC1	n
c1ccn2c(SCc3cn4ccsc4n3)nnc2c1	n
COc1cccc(OCCN2CCN(c3ncnc4c3cnn4-c3ccccc3)CC2)c1	n
O=C(Nc1nc(-c2ccc(Cl)s2)cs1)c1ccncc1	63
Cc1ccccc1NS(=O)(=O)c1ccc(OCC(=O)N2CCCC2)cc1	n
SMILES	SF1 inhibitor
Cc1c(CCC#N)c(N2CCN(C3CCCCC3)CC2)n2c(nc3ccccc32)c1C#N	n
Cc1nc2c(cc(Oc3ccc(S(=O)(=O)N4CCOCC4)cn3)c3ccsc32)s1	n
COCCCNc1oc(-c2ccccc2F)nc1C#N	n
Cc1cc(NC(=O)c2cc(-c3ccccn3)nc3ccccc23)no1	n
CCN(C1CCCCC1)S(=O)(=O)c1ccc(S(=O)(=O)NCc2ccncc2)cc1	52
O=C(COc1ccc(-c2nnco2)cc1)NC1CCCc2ccccc21 (centres undefined)	n
O=C(NCC(c1cccnc1)N1CCN(c2ccc(F)cc2)CC1)c1ccc2c(c1)OCO2 (centres undefined)	n
COc1ccc(-c2noc(CCC(=O)NCCN3CCN(c4ccccc4F)CC3)n2)cc1	n
Cc1ccc(C(=O)Nc2c(C(=O)NCc3ccco3)cnn2-c2ccccc2)cc1	n
COCCCNc1oc(-c2ccccc2OC)nc1C#N	n
CCCOc1ccc([C@@H]2C3CN(C(=O)OCC)CC=C3C(C#N)=C(N)C2(C#N)C#N)cc1OC (some centres undefined)	n
Cc1nc2sc(C(c3ccco3)N3CCC(Cc4ccccc4)CC3)c(O)n2n1 (centres undefined)	n
O=C1C2CC=CCC2C(=O)N1c1n[nH]c(Cc2ccccc2)n1 (centres undefined)	n

Compound activity (PubChem BioAssay)
